Reference: the supplement of paper PMC9177965

System: HT29 sg-Ctrl (RNF43 wildtype)
Test: cell viability activity relative to DMSO (negative = inhibition); higher = more viable cells (less growth inhibition)
Conditions: 5 µM; 96 h
Experimental: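 Broad Repurposing Library primary screen at a single dose of 5 uM. HT29 sg-Ctrl and HT29 RNF43 G659fs CRISPR-edited isogenic cells were seeded at 2500 cells/well in 384-well plates in duplicate and treated for 96 h. Viability was read by CellTiter-Glo and reported as % activity relative to DMSO, with MG132 as the positive control (negative = growth inhibition).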

SMILES	cell viability activity [%]
C=C[C@@](C)(/C=C/c1ccc(O)cc1)CCC=C(C)C	-49.8
C/C(=N/Nc1nnc2c(n1)[nH]c1c(C)cccc12)c1ccccn1	-86.8
Cc1cccc(/C=N/Nc2cc(N3CCOCC3)n3nc(-c4ccncc4)cc3n2)c1	-51.8
CC1(C)CC(Oc2ccc(-c3ccc(-c4cn[nH]c4)cc3O)nn2)CC(C)(C)N1	-89.2
Cc1ccc(C(=O)N(CCCN)[C@@H](c2nc3cc(Cl)ccc3c(=O)n2Cc2ccccc2)C(C)C)cc1	-66.5
N#CC1(c2ccc(NC(=O)c3cccnc3NCc3ccncc3)cc2)CCCC1	-22.7
COc1cc(F)c(F)c(Nc2ccc(I)cc2F)c1NS(=O)(=O)C1(C[C@H](O)CO)CC1	-78.3
COc1ccc(-c2nc(N3CCOCC3)c3sc(CN(C)c4ncc(C(=O)NO)cn4)cc3n2)cn1	-93.5
Oc1ccc(CC2NCCc3cc(O)c(O)cc32)cc1 (stereo not drawn)	-66.3
CC(C)[C@](O)(c1ccc2cc(OC(F)F)c(OC(F)F)cc2c1)c1c[nH]nn1	9.17
CN1CCN(S(=O)(=O)c2ccc(-c3cnc(N)c(C(=O)Nc4cccnc4)n3)cc2)CC1	-40.9
C=CCNC1=C2C[C@@H](C)C[C@H](OC)[C@H](O)[C@@H](C)/C=C(\C)[C@H](OC(N)=O)[C@@H](OC)/C=C\C=C(/C)C(=O)NC(=CC1=O)C2=O	-83.4
O=C(NC1CCN(CCCCC2(C(=O)NCC(F)(F)F)c3ccccc3-c3ccccc32)CC1)c1ccccc1-c1ccc(C(F)(F)F)cc1	-92.3
CO[C@@H]1[C@H](N(C)C(=O)c2ccccc2)C[C@H]2O[C@]1(C)n1c3ccccc3c3c4c(c5c6ccccc6n2c5c31)C(=O)NC4	-61.4
C[C@]1(O)C[C@@H](c2nc(-c3ccc4ccc(-c5ccccc5)nc4c3)c3c(N)nccn32)C1	-26.2
Cc1ncc(-c2ccnc(Nc3ccc(S(C)(=O)=O)cc3)n2)n1C(C)C	-87.7
CCCCCCCCNC(C)C(O)c1ccc(SC(C)C)cc1 (stereo not drawn)	-12.2
CC(C)(C)c1nc(-c2cccc(NS(=O)(=O)c3c(F)cccc3F)c2F)c(-c2ccnc(N)n2)s1	-68.4
CC[C@]1(O)C[C@H]2CN(CCc3c([nH]c4ccccc34)[C@@](C(=O)OC)(c3cc4c(cc3OC)N(C=O)[C@H]3[C@@](O)(C(=O)OC)[C@H](OC(C)=O)[C@]5(CC)C=CCN6CC[C@]43[C@@H]65)C2)C1	-54.5

SMILES	cell viability activity [%]
CN[C@H]1CN(c2ccc3c(=O)c(C(=O)O)cn(-c4nccs4)c3n2)C[C@@H]1OC	-30.9
C=CCn1c(=O)c2cnc(Nc3ccc(N4CCN(C)CC4)cc3)nc2n1-c1cccc(C(C)(C)O)n1	-81
Cc1cc(Nc2ccc(NC(=O)c3ccc(Nc4ccnc5ccccc45)cc3)cc2)nc(N)n1	-93.7
COc1ccc(-c2ccc3c(N4CCOC[C@@H]4C)nc(N4CCOC[C@@H]4C)nc3n2)cc1CO	-55.9
Cc1nc(Nc2ncc(C(=O)Nc3c(C)cccc3Cl)s2)cc(N2CCN(CCO)CC2)n1	-60.3
COc1cc(NC(=O)Nc2cccc(CNC(=O)O[C@H]3CCOC3)c2)ccc1-c1cnco1	-23.6
CC(NCCC(c1ccccc1)c1ccccc1)c1ccccc1 (stereo not drawn)	-69.7
O=C(CCCCCCC(=O)Nc1ccccc1)NO	-84.4
Cc1ccc(S(=O)(=O)C=CC#N)cc1	-97.7
CCCCC(=O)O[C@H]1CC[C@H]2[C@@H]3CCc4cc(O)ccc4[C@H]3CC[C@]12C	-32.5
CC(C)Nc1cc(-c2c[nH]c(C(=O)N[C@H](CO)c3cccc(Cl)c3)c2)c(Cl)cn1	-78.7
CC(C)c1cc(CNc2nc(Nc3cc(C4CC4)[nH]n3)cc(N3CCN(C)CC3)n2)on1	-84.3
Nc1nc(=S)c2ncn([C@@H]3O[C@H](CO)[C@@H](O)[C@H]3O)c2[nH]1	-76.6
CC1(C)CC(=O)c2c(C(F)(F)F)nn(-c3ccc(C(N)=O)c(N[C@H]4CC[C@H](O)CC4)c3)c2C1	-78.4
CN(C)C(=S)SC(=S)N(C)C	-29.9
CCOc1cc2ncc(C#N)c(Nc3ccc(OCc4ccccn4)c(Cl)c3)c2cc1NC(=O)/C=C/CN(C)C	-30.9
CCN(CC)CC1CCN(c2ncc3ncnc(Nc4ccc(F)c(Cl)c4)c3n2)CC1	-16.4
Cc1cc(Nc2ncc(Cl)c(Nc3ccccc3S(=O)(=O)C(C)C)n2)c(OC(C)C)cc1C1CCNCC1	-95
COC[C@H](NC(=O)c1cnc(C)s1)C(=O)N[C@@H](COC)C(=O)N[C@@H](Cc1ccccc1)C(=O)[C@@]1(C)CO1	-93.6
